# Experimental data from PubChem BioAssay AID623911 (Vanderbilt High Throughput Screening Facility, 2012).
# Among all 2,100 compounds or so, about 770 (37%) were called active.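 Rule for the calls: active = by-eye trace score of 1 for enhancers or -1 for inhibitors, so actives lie on both sides (some results past the limit were not filed as active); inactive = score 0, or 3 fluorescent, or 4 baseline rise.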 Some of the results follow.
# Molecular target: G protein-activated inward rectifier potassium channel 2 (Homo sapiens) + G protein-activated inward rectifier potassium channel 1 (Homo sapiens) (UniProt P48051+P48549)
# Assay: GIRK1/2 thallium flux modulators, retest, confirmation, cell-based, HEK293 rmGlu8/hGIRK1/2, FluoZin-2 (AID 623911)
# Details: HEK293 rmGlu8/hGIRK1/2, thallium flux FluoZin-2; actives lie on both sides; glutamate co-added at its EC20 level
# Sequence of G protein-activated inward rectifier potassium channel 2 (Homo sapiens) + G protein-activated inward rectifier potassium channel 1 (Homo sapiens) (P48051 whole entry, looked up): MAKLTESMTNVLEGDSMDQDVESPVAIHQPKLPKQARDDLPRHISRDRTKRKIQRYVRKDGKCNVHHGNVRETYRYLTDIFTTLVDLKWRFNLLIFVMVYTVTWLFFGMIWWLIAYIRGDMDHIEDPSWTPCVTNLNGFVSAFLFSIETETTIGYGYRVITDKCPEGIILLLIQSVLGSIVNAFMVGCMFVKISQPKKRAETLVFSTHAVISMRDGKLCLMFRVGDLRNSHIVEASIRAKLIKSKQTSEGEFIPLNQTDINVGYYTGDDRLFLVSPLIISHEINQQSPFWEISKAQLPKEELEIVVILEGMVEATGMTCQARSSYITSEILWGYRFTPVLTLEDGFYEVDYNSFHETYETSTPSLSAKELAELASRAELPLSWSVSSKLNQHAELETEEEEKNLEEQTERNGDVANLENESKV
# Sequence of G protein-activated inward rectifier potassium channel 2 (Homo sapiens) + G protein-activated inward rectifier potassium channel 1 (Homo sapiens) (P48549 whole entry, looked up): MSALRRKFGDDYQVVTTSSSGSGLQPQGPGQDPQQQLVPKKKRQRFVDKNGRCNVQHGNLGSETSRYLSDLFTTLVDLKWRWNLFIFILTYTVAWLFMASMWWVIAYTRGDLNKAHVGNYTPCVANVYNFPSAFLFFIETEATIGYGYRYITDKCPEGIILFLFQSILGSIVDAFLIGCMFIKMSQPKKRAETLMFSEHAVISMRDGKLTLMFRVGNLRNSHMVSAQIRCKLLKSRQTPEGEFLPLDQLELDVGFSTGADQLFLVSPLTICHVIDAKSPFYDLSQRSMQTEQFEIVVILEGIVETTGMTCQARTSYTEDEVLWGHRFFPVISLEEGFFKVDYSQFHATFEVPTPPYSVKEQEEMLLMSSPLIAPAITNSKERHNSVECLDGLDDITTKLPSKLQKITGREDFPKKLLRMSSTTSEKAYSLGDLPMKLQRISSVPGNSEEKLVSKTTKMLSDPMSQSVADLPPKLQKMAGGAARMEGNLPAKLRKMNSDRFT
row,Compound,manual score
1,CCc1cc(C(=O)NNC(=S)Nc2ccccc2C)cs1,0 (inactive)
2,CCCCn1c(SCC(N)=O)nc2c(sc3ccccc32)c1=O,0 (inactive)
3,CN(C)CCNc1nc2c(c(=O)[nH]c(=O)n2C)n1CCCc1ccccc1,0 (inactive)
4,O=C(NNC(=S)Nc1cccc(C(F)(F)F)c1)c1cccc(Cl)c1,0.5 (inactive)
5,CCOc1ccccc1NC(=O)CSc1nnc(-c2ccco2)n1Cc1ccco1,0 (inactive)
6,CC(=O)c1c(N2CCCC2)[nH]c(-c2ccccc2)nc1=S,1 (active)
7,COc1cccc2[nH]c3c(N4CCCC(C)C4)ncnc3c12 (configuration not stated),-1 (active)
8,O=C(c1ccc2nccnc2c1)N1CCN(Cc2ccc3c(c2)OCO3)CC1,1 (active)
9,O=C(NC(=S)N1CCN(c2ccc(C(F)(F)F)cc2[N+](=O)[O-])CC1)c1cccs1,1 (active)
10,COCCN(C(=O)Cc1cccs1)C(C(=O)NCc1ccc(OC)cc1)c1ccccc1 (configuration not stated),0 (inactive)
11,Cc1c(C)[n+](=O)c2c(n1[O-])CCC2,0 (inactive)
12,Cc1noc(C)c1S(=O)(=O)N1CCC(Cc2ccccc2)CC1,0 (inactive)
13,CCOc1ccc(NC(=O)Cn2nnc(-c3ccccc3F)n2)cc1,0 (inactive)
14,C/C(=N\NC(=O)c1csc(C)c1C)c1ccc(Cl)s1,0 (inactive)
15,CCOc1ccc(-n2c(Cc3cc(=O)[nH]c(=O)[nH]3)nnc2SC(C)C(=O)OC)cc1 (configuration not stated),0 (inactive)
16,COc1ccc(C(=O)N2C(=S)NC(=O)/C2=C\c2ccc(C)cc2)cc1,0 (inactive)
17,C/C(=N\O)C(C)NC(=O)c1ccccc1 (configuration not stated),-0.5 (inactive)
18,O=C(CN1C(=O)c2cccc3cccc(c23)C1=O)N1CCN(c2ccccn2)CC1,3 (inactive)
19,CN(C)c1ccc(/C=N\NC(=S)SCN2C(=O)C3CCC(C)(C2=O)C3(C)C)cc1 (configuration not stated),0 (inactive)
20,COc1ccc(C2CC(c3ccc(Cl)c(Cl)c3)Nc3nc(N)nn32)cc1 (configuration not stated),1 (active)
21,COc1cccc(NC(=O)Cn2cc(C#N)c3ccccc32)c1,1 (active)
22,O=C(NC(=S)N1CCN(c2c(Cl)cccc2[N+](=O)[O-])CC1)c1cccs1,1 (active)

row,Compound,manual score
1,COC(=O)c1ccc(N2C(=O)CC(Sc3n[nH]c(C)n3)C2=O)cc1 (configuration not stated),0 (inactive)
2,O=C(N/N=C/c1ccc(Sc2ccccn2)o1)c1cc2ccccc2cc1O,1 (active)
3,Fc1ccc(NC(=S)NN=C2CCCCCC2)cc1,0 (inactive)
4,Cc1cc(C)n(-c2ccc(C(=O)OCC(=O)Nc3ccc(Cl)c(S(=O)(=O)N(C)C)c3)cc2)n1,1 (active)
5,Cc1cccc(NC(=S)NNC(=O)c2csc3c2CCC(C)C3)c1 (configuration not stated),1 (active)
6,CC(C)OC(=O)c1c(NS(=O)(=O)c2ccccc2)sc2c1CCCC2,1 (active)
7,CCCC1=C(C(=O)OCC)C(c2ccc(F)cc2)n2ncnc2N1 (configuration not stated),0 (inactive)
8,COc1cc(OC)cc(C(=O)NC(=S)N2CCN(c3ccc(C(F)(F)F)cc3[N+](=O)[O-])CC2)c1,1 (active)
9,Cc1csc(SCC(=O)Nc2nc3ccccc3s2)n1,0 (inactive)
10,CCC(C)NC(=O)CSc1nc2ccccc2c(=O)n1Cc1ccc(OC)cc1 (configuration not stated),0 (inactive)
11,Cc1cccc(-n2c(O)c(/C=N/NC(=O)c3ccccc3Cl)c3ccccc3c2=O)n1,0 (inactive)
12,O=C(Nc1ccncc1)c1ccc2c(c1)C(=O)N(C1CCCCC1)C2=O,0 (inactive)
13,NS(=O)(=O)c1ccc(CCNC2CC(=O)N(Cc3ccccc3)C2=O)cc1 (configuration not stated),0 (inactive)
14,O=C(CSc1nc(O)cc(=O)n1-c1ccccc1)N1CCCCC1,0 (inactive)
15,Cc1oncc1C(=S)Nc1ccccc1,0 (inactive)
16,CCCCn1c(NC(=O)c2ccccc2Cl)c(C#N)c2nc3ccccc3nc21,-0.5 (inactive)
17,CC(C)(C)CC(C)(C)NCC(O)COc1c(F)cc(Br)cc1F (configuration not stated),-1 (active)
18,Brc1ccccc1C1=Nn2c(nnc2-c2ccccc2)SC1,-1 (active)
19,CCOC(=O)CSc1nnc(-c2ccccc2OC)o1,-0.5 (inactive)
20,COc1ccc(NC2=NC(=S)N(c3ccccc3C)C23CCCCC3)cc1,1 (active)
21,O=C1CCC(/C=C/c2ccccc2)=NN1Cc1ccc(Cl)c(Cl)c1,0 (inactive)
22,CCn1c(=O)cc(OCC(=O)Nc2cccc(C)n2)c2ccccc21,0 (inactive)

row,Compound,manual score
1,Cc1ccc(C2CC2c2n[nH]c(=S)n2-c2ccc(Cl)cc2)cc1 (configuration not stated),0 (inactive)
2,O/N=C/c1cc(Cl)ccc1OCc1cccc2ccccc12,0 (inactive)
3,CCOC(=O)c1c(NS(=O)(=O)Cc2ccccc2)sc2c1CCCC2,1 (active)
4,CCN(CC)C(=S)NC(=O)c1ccc(Cl)cc1Cl,1 (active)
5,COc1ccc(C(=O)Nc2ccc(S(=O)(=O)NCc3ccco3)cc2)cc1OC,0 (inactive)
6,CCOc1cc2[nH]c(=S)n(C(C)C)c(=O)c2cc1OCC,1 (active)
7,COc1cc(CNCCc2c[nH]c3ccccc23)ccc1OCc1ccc(F)cc1,-1 (active)
8,Cc1ccc(NC(=O)COc2cccnc2[N+](=O)[O-])cc1S(=O)(=O)N1CCCCC1,1 (active)
9,CCCc1cc(=O)n2[nH]c(-c3ccc(Br)cc3)cc2n1,0 (inactive)
10,Cc1ccc(C(=O)c2ccc(N3CCOCC3)c(F)c2)cc1,0 (inactive)
11,Cc1ccccc1NC(=S)NC(=O)c1cncc(Br)c1,1 (active)
12,COC(=O)c1[nH]c2ccc(C)cc2c1NC(=O)CCN1CCN(Cc2ccc3c(c2)OCO3)CC1,-1 (active)
13,O=C(C1CCCN(Cc2cccs2)C1)N1CCCCCC1 (configuration not stated),0 (inactive)
14,COc1ccccc1CNC(=O)c1c(N)n(CCCN2CCOCC2)c2nc3ccccc3nc12,0 (inactive)
15,CCOC(=O)N1CCN(C(=O)CSc2nc3c(c(=O)n2-c2ccccc2OC)SCC3)CC1,0 (inactive)
16,COc1ccc(N/C(C)=C2/C(=O)C(=O)N(CCO)C2c2ccc(Br)cc2)cc1 (configuration not stated),0 (inactive)
17,Cc1ccc(C)n1-c1ccc(-c2nnco2)cc1,0 (inactive)
18,CC1=NCCN1S(=O)(=O)c1cc(Cl)ccc1Cl,0 (inactive)
19,COC(=O)C(C)N(C(=O)c1cccc(Cl)c1)c1c(C)cccc1C (configuration not stated),-1 (active)
20,Cc1ccccc1C(=O)NNC(=S)NC(=O)c1ccc(Cl)cc1Cl,1 (active)
21,CCC(C)NC(=O)CN1C(=O)CC(C)(C)S(=O)(=O)c2ccccc21 (configuration not stated),0 (inactive)
22,O=C(CSc1nc2ccccc2n1CCc1ccccc1)N1CCOCC1,0 (inactive)

row,Compound,manual score
1,Cc1cc(N2CCOCC2)n2nc(C)c(-c3ccccc3)c2n1,0 (inactive)
2,Cc1ccc(/C(O)=C2\C(=O)C(=O)N(c3cc(C)on3)C2c2cccc(Br)c2)cc1 (configuration not stated),0 (inactive)
3,COc1cc(OC)c(-c2c3cc(O)c(=O)cc-3oc3cc(O)c(O)cc23)cc1OC,3 (inactive)
4,C=C(C)CNC(=S)N/N=C1\CCCCc2ccccc21,0 (inactive)
5,COc1ccc(OC)c(S(=O)(=O)N(C)CC(=O)N2CCN(c3ccccc3F)CC2)c1,0 (inactive)
6,Cc1[nH]c2ccccc2c1CN1CCc2ccccc2C1,0 (inactive)
7,CCOc1ccccc1N1CCN(S(=O)(=O)c2cccs2)CC1,0 (inactive)
8,Cc1ccc(/C=N/n2c(-c3cccs3)n[nH]c2=S)cc1,1 (active)
9,CCCc1cc(-c2n[nH]c(=S)n2CC(C)C)cs1,0 (inactive)
10,CCN(Cc1ccccc1)C(c1ccccn1)c1nnnn1C1CCCCC1 (configuration not stated),-1 (active)
11,O=C(NN=c1c(=O)c2ccccc2c1=O)c1ccccc1,1 (active)
12,CCn1c(CCNC(=O)c2cccs2)nnc1SCC(=O)Nc1ccc(Cl)cc1,0 (inactive)
13,c1ccc2c(Nc3nnc(-c4ccncc4)s3)cccc2c1,0 (inactive)
14,O=C1c2ccccc2NC(c2ccc(-c3ccc(Br)cc3)o2)N1O (configuration not stated),0.5 (inactive)
15,COC(=O)c1ccc(Cl)c(NC(=O)CN2CCN(C)CC2)c1,0 (inactive)
16,O=C(NC(=S)N1CCN(Cc2ccccc2)CC1)c1ccccc1,1 (active)
17,CC1CN(C(=O)C2CCCCC2)C(C)CN1C(=O)C1CCCCC1 (configuration not stated),0 (inactive)
18,O=C(CCc1ccccc1)NNC(=S)NC(=O)c1ccc(Cl)cc1,1 (active)
19,O=C(CCSCc1cccc(Cl)c1)NCCc1ccc(Cl)cc1,1 (active)
20,O=C(NC(=S)NCc1ccc(-c2nc3ccccc3s2)cc1)c1ccco1,0 (inactive)
21,C=CCn1c(=S)[nH]c2ccccc2c1=O,1 (active)
22,O=C(CC(=O)c1cc(Cl)ccc1O)c1ccccc1,0 (inactive)

row,Compound,manual score
1,O=C(COc1ccccc1F)NC1CCN(Cc2ccccc2)CC1,0 (inactive)
2,COc1cc2c(C(=O)N3CCN(C4CCCCC4)CC3)cn(CC(C)C)c(=O)c2cc1OC,-1 (active)
3,CCc1ccc(/C=c2\s/c(=C\C(=O)C(C)(C)C)[nH]c2=O)cc1,0 (inactive)
4,O=C1Nc2cc(S(=O)(=O)N3CCCC3)ccc2N2CCCC12 (configuration not stated),0 (inactive)
5,O=C(/C=C/c1ccccc1)c1cc(Br)ccc(=O)c1O,1 (active)
6,N#CCCn1nc(-c2ccc(Cl)cc2)cc1Nc1ccccc1NC(=O)C(F)(F)F,1 (active)
7,O=C(C1CCC(Cn2c(=S)[nH]c3ccccc3c2=O)CC1)N1CCN(c2ccccc2)CC1 (configuration not stated),0 (inactive)
8,O=C(N/N=C/c1c(Cl)cccc1Cl)c1cccc(F)c1,0 (inactive)
9,Cc1c(C#N)c2ccccc2n1CC(=O)O,0 (inactive)
10,Cc1cnc(NC(=O)CSc2nc3ccccc3c(=O)[nH]2)s1,0 (inactive)
11,CCc1nc(SCC(=O)Nc2nnc(CC)s2)c2c(C)c(C)sc2n1,0 (inactive)
12,COc1ccc2cc(C(=O)Nc3ccccc3)sc(=O)c2c1OC,0 (inactive)
13,Cc1ccccc1NC(=O)C(=O)NC(C)CCc1ccccc1 (configuration not stated),0 (inactive)
14,Cc1ccc(NC(=S)Nc2ccc(Cl)c(Cl)c2)c(OC(F)F)c1,1 (active)
15,CCCc1nc2scc(-c3ccccc3)c2c(=O)n1N,0 (inactive)
16,O=C(NC(=S)Nc1ccccc1N1CCOCC1)c1ccco1,1 (active)
17,CCN(CC)CCN1C(=O)c2oc3ccccc3c(=O)c2C1c1ccc(C)cc1 (configuration not stated),0 (inactive)
18,CC(/C=N/n1c(-c2ccc(Cl)cc2)n[nH]c1=S)=C\c1ccco1,0 (inactive)
19,O=C1C(Cl)=C(N2CCOCC2)C(=O)N1c1cccc(Cl)c1,0 (inactive)
